In all, about 10,000 compounds went through this assay and about 20 (0.2%) were called active. How the calls were made is not given here. Not all results are given here.
Assay: enhancers of VCAM-1 display on endothelial cells, imaging, high-content imaging, pooled HUVEC, TNFa stimulus (AID 457)
Conditions: TNFa-induced VCAM-1 immunofluorescence imaging; concentration not given here

augmentation, inactive:
O=C(c1cccc2c1C(=O)N(Cc1cccnc1)C2)N1CCN(c2ccccc2)CC1
Cc1nnc2ccc(N3CCC4(CC3)OCCO4)nn12
Cc1nc(CCNS(=O)(=O)c2cccs2)cs1
CC(O)CN1C(=O)C(CC(=O)Nc2ccc(Cl)cc2)SC1=Nc1ccccc1 (centres undefined)
CCn1c(SCC(=O)C(C)(C)C)nnc1-c1cnccn1
c1ccc(CCNc2ccc3nncn3n2)cc1
O=C(NCc1nc2ccccc2[nH]1)c1ccc(Cl)c(S(=O)(=O)N2CCCC2)c1
Cc1cccc(Nc2nc(N)nc(CN3CCC(C(N)=O)CC3)n2)c1C
O=C(Nc1cccc(NC(=O)c2ccco2)c1)c1ccc2c(c1)OCO2
COc1ccccc1OCCn1c(=O)sc2ccccc21
O=C(Cc1ccccc1)Nc1ccc(CN2CCOCC2)cc1
Cc1ccc2[nH]c(=O)c3cc(C(=O)NCCN4CCN(C)CC4)sc3c2c1
CCOC(=O)N1CCN(C(=O)CSc2cc(C)nc3c(-c4ccccc4OC)c(C)nn23)CC1
COc1ccc(-c2nc(C#N)c(N3CCN(c4ccccc4)CC3)o2)cc1
CC(C)CNC(=O)c1ccccc1NC(=O)c1ccc(CN2CCOCC2)cc1
CCCN1CCN(CCCNC(=O)C2CCCN(c3nc4ccc(OCC)cc4s3)C2)CC1 (centres undefined)
CC(C)N(C(=O)N1CCC(c2nc(-c3ccncc3)no2)CC1)C(C)C
O=C(CN1C(=O)CC(c2ccco2)Sc2ccccc21)Nc1ccccc1F (centres undefined)
CC(O)c1c(OCc2ccccc2)ncnc1OCc1ccccc1 (centres undefined)
O=C(O)c1cc2c(s1)CCCC2
CCOC(=O)CN1CC23C=CC(O2)C(C(=O)NC2CCCC2)C3C1=O (centres undefined)
CCOc1ccc2cc(C#N)c(SCC(=O)N3CCC(C)CC3)nc2c1
CC(=O)Nc1sc2c(c1C#N)CCCCC2
CCCOc1ccc(S(=O)(=O)NCCCN2CCOCC2)c2ccccc12
O=C(Cn1ccc2ccccc2c1=O)Nc1ccc2c(c1)OCO2
CCOCCn1cnc2sc(C(=O)Nc3nc(C)c(C(=O)OCC)s3)c(C)c2c1=O
Nc1nc2ccccc2n1C(=O)CCc1ccccc1
Cc1sc2nc(CN3CCN(S(=O)(=O)c4cccc5nonc45)CC3)[nH]c(=O)c2c1C
O=C(CN1CCC(n2nnc3ccccc32)CC1)Nc1ccc2c(c1)CCC2
O=C(Nc1ncc(Cc2ccccc2)s1)C1CCCO1 (centres undefined)
O=C(Cc1c(F)cccc1Cl)Nc1ccncc1
CCCCCCc1ccc(-c2ncc(N)cn2)cc1
CCc1nnc(NC(=O)CSc2nnc(-c3ccoc3C)n2CC(C)C)s1
COc1nc(C)ccc1-c1noc(-c2ccncc2)n1
Cc1noc(/C=C/N(C)C)c1S(=O)(=O)N1CCc2ccccc21
O=C(Nc1ccc2c(c1)OCCO2)c1cnc2n(c1=O)CCS2
Cc1[nH]nc(N=CC2=C(O)CC(C)(C)CC2=O)c1-c1ccccc1
Cc1csc(SCCn2c(N3CCCC3)nc3c2c(=O)[nH]c(=O)n3C)n1
O=C(Nc1ccccc1Cl)c1c(F)c(F)c(F)c(F)c1F
O=C(COc1nnnc2ccccc12)N1CCCc2ccccc21
CC1(C)CC(=O)c2cnc(NCc3ccco3)nc2C1
COC(=O)C1=C(C)OC(N)=C(C#N)C1c1c(C)nn(-c2ccccc2)c1Cl (centres undefined)
CCCNC(=O)c1cc(S(=O)(=O)N2CCc3ccccc32)ccc1F
O=C(CSc1ncc(-c2ccc(F)cc2)[nH]1)N1CCCCC1
CC(C)OC(=O)CSc1nnc(-c2ccc(O)cc2)n1Cc1ccccc1
CSC1CCCCC1(O)CSc1nc2c(cc1C#N)CCCC2 (centres undefined)
Cc1cc(C)cc(NC(=O)C2CCCN(c3nccc(C)n3)C2)c1 (centres undefined)
Cn1c(/C=N/n2cnnc2)nc2ccccc21
Cc1ccccc1NC(=O)C1CCN(c2cnccn2)CC1
O=C(Nc1cccnc1)Nc1ccc(F)c(Cl)c1
C(=C\c1ccccc1)/CN1CCN(Cc2ccc3c(c2)OCCO3)CC1
CCOC(=O)N1CCN(CCC(=O)c2ccc(Cl)cc2)CC1
CCOC(=O)CSc1nc2ccccc2n1CC(=O)N1CCN(c2ccccc2)CC1
COc1ccccc1C(=O)NCC(=O)Nc1ccccc1
CCC(C)(C)NC(=O)CN(C(=O)c1snc(C(N)=O)c1N)c1ccc2c(c1)OCO2
COC(=O)c1ccccc1NC(=O)C1CC(=O)N(c2ccc(F)cc2)C1 (centres undefined)
Cc1cc(Cl)c(S(=O)(=O)N2CCN(c3ccc(F)cc3)CC2)cc1OCC(N)=O
Cc1ccc(-n2nnnc2SCC(=O)N2CCN(C(=O)c3ccco3)CC2)c(C)c1
O=S(CC(O)COCc1ccc(Cl)cc1)c1ccccn1 (centres undefined)
